Source: PubChem (National Center for Advancing Translational Sciences (NCATS))
D1 PAM – human D1 dopamine receptor positive modulation | P21728 | HEK293 TREx D1 cells, calcium flux, dopamine EC20 potentiation | potentiation, % at 10 µM | 0.036% of 360,000 active | AID 504651; in the data active means potentiation above about 30%
Target sequence (P21728 whole entry, looked up): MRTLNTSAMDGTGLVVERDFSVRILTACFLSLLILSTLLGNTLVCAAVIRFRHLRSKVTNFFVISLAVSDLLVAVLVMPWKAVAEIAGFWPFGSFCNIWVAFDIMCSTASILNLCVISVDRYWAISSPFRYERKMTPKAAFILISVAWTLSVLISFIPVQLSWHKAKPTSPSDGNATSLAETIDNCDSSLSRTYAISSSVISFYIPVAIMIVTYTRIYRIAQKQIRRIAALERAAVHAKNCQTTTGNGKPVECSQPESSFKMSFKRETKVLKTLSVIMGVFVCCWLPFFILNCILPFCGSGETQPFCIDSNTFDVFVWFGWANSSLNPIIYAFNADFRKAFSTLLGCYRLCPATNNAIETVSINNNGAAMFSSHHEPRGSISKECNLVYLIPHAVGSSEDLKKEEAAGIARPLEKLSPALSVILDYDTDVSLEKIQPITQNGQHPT
DRD3 antagonist – D3 dopamine receptor (human) antagonism | P35462 | D3R cells, DiscoveRx beta-arrestin luminescence, antagonist mode; hits give low values | max response, negative = inhibition, % | 2.5% of 360,000 active; in the data active means max response below about -50%; inconclusive means no clear call, values can overlap the other calls
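Cells expressing the human receptor were seeded at 1500 cells/well, incubated overnight at 37 degrees C in 5% CO2, then exposed to library compounds with dopamine controls for 90 minutes at 37 degrees C before luminescent detection.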
D1 antag – antagonists of human D1 dopamine receptor; activity change, negative = inhibition, % at 10 µM; AID 504652; HEK293 TREx D1 cells, calcium flux, dopamine EC80; hits give low values; 3.2% of 360,000 active; P21728; in the data active means activity change below about -30%
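Kinetic fluorescence of a calcium dye serves as the read-out. D1-expressing Hek293 Trex cells, induced overnight at 30 C, are exposed to compound for 180 s before an EC80 dopamine addition, then read 180 s further.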
D1 ag – agonists of human D1 dopamine receptor | activation, % at 2 µM | AID 504660 | HEK293 T-REx D1 cells, calcium flux, agonist mode | P21728 | 1% of 360,000 active; in the data active means activation above about 30%
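Agonism was scored from calcium flux recorded over 180 s (1 read/s) after pintool compound addition, following a 10-cycle baseline. Cells were inducible force-coupled HEK293 TREx D1, plated overnight at 30 C and loaded with no-wash calcium dye.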
DRD3 agonist – D3 dopamine receptor (human) agonism; P35462; D3R DiscoveRx beta-arrestin cells, luminescence, 90 min; max activation, %; 0.58% of 410,000 active; AID 652048; in the data active means max activation above about 30%
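Agonist mode: compounds and dopamine controls were applied to plated cells for 90 min at 37 degrees C after an overnight attachment at 1500 cells/well. Luminescent read-out followed 30 - 60 minutes at room temperature with DiscoveRx detection reagent.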
Each line names hits and unclear results; the compound was inactive in the other large screens. In the library only some 6.1% were active in any assay of this set; here they are far more common.

CC1(C)CC(Nc2ccc(C(F)(F)F)cc2[N+](=O)[O-])CC(C)(C)N1	none (no result: D1 PAM)
COc1cccc2oc(-c3ccco3)cc(=O)c12	DRD3 antagonist -54
Cc1cccc(CN2CCN(Cc3ccco3)CC2)c1	none
COc1cc([N+](=O)[O-])ccc1NC(=O)Nc1ccc2c(c1)OCCO2	none
CCOc1ccccc1-c1nc(CN2CCCN(C(=O)c3ccco3)CC2)c(C)o1	DRD3 antagonist -79, D1 antag -67
OC(CCCN1CCCCC1)(c1ccccc1)c1ccc(C(F)(F)F)cc1 (centres undefined)	DRD3 antagonist -99 (no result: D1 PAM, D1 antag, D1 ag)
O=C(NCCc1csc(-c2ccccc2)n1)c1ccco1	D1 antag -30.4
CCN1C(=O)[C@H]2[C@@H](c3ccc(C)cc3)N3C(=O)N(c4ccc(C)cc4)C(=O)[C@@]3(Cc3ccccc3)[C@H]2C1=O	DRD3 agonist 48
O=C(NCCCN=C1NS(=O)(=O)c2ccccc21)c1ccc(S(=O)(=O)N2CCCCC2)cc1	D1 antag -35
Cc1cccc(NC(=S)NC2CC3CCC(C2)N3Cc2ccco2)c1 (centres undefined)	DRD3 antagonist inconclusive, D1 antag -67
CC(NC(=O)C1CCCN(C(=O)c2ccc(Cl)cc2)C1)c1cccc(C(F)(F)F)c1 (centres undefined)	D1 antag -37 (no result: D1 PAM)
CC(C)OC(=O)CSc1nc2ncc(Cl)cc2[nH]1	D1 antag -30.3
CCCCNCCCOc1cccc(Cl)c1	DRD3 antagonist -80
COc1ccc(C(=O)OC2C(OC)OCC(O)C2O)cc1 (centres undefined)	none (no result: D1 PAM, D1 antag, D1 ag)
COc1ccc(C(CNC(=O)COc2ccc(Cl)c(C)c2)N2CCOCC2)cc1 (centres undefined)	none (no result: DRD3 antagonist)
Cc1cccc(C(=O)NCCc2csc(C)n2)c1	D1 antag -85.4
CCOC(=O)C1CCN(C(=O)CCn2c(=O)[nH]c3ccsc3c2=O)CC1	D1 antag -37
O=C(CS)Nc1ccccc1	none (no result: D1 PAM, DRD3 antagonist, D1 antag, D1 ag)
COc1ccc(C(=O)N2CC(=O)Nc3ccc(C)cc3C2c2ccccc2)c(OC)c1 (centres undefined)	D1 antag -45 (no result: DRD3 antagonist)
CCN(CCn1cccn1)Cc1ccccc1OCC(O)CN1CCc2ccccc2C1 (centres undefined)	DRD3 antagonist -57.7
COc1ccc(-n2cc(-c3ccccc3)c3c(N4CCN(CCO)CC4)ncnc32)cc1	D1 antag -36
O=S(=O)(Nn1c(O)c(C=C2N=c3ccccc3=N2)sc1=S)c1ccccc1	none
CC(C)/C=C/CN1CCCC(N2CCN(c3cccc(Cl)c3)CC2)C1 (centres undefined)	D1 antag -37
O=C1Nc2ccccc2-n2nnnc2C1N1CCN(c2ccc(C(F)(F)F)cn2)CC1 (centres undefined)	none (no result: D1 PAM, D1 antag, D1 ag)
COc1cc(OC)c2c(-c3ccccc3)cc(=O)oc2c1C(CC(=O)N1CCOCC1)c1ccc2c(c1)OCO2 (centres undefined)	D1 antag -60
CC(CCc1ccc(O)cc1)NCCC(c1ccccc1)c1ccccc1 (centres undefined)	DRD3 antagonist inconclusive, D1 ag 87
COc1ccc(Br)cc1CN1CCN(C(=O)c2ccco2)CC1	DRD3 antagonist -61
CCOC(=O)C1CCCN(CC(=O)c2ccc(F)cc2)C1 (centres undefined)	DRD3 antagonist -66
O=C(COc1ccccc1[N+](=O)[O-])N(C1CCCCC1)C1CCS(=O)(=O)C1 (centres undefined)	none
COc1ccccc1CNC(=O)c1cc2ccc3ccc(C)[nH]c3c2n1	none (no result: DRD3 antagonist)
Cc1cc(C)c(C#N)c(SCc2nnc(-c3ccccc3[N+](=O)[O-])o2)n1	D1 ag 38
COc1cccc(S(=O)(=O)N(C)C[C@H]2Oc3cc(Br)ccc3S(=O)(=O)N([C@@H](C)CO)C[C@H]2C)c1	none (no result: D1 PAM, D1 antag, D1 ag)
Cc1ccc(NC(=S)NC2CCCCC2)cc1S(=O)(=O)N(C)C	D1 antag -34
CCNC(=S)NC1CC2CCCC(C1)N2Cc1ccco1 (centres undefined)	none
COCCCNC(=O)c1ccc(Cn2c(=O)c3ccccc3n(Cc3c(C)cc(C)cc3C)c2=O)cc1	none (no result: DRD3 antagonist)
S=c1[nH]nc(-c2cc(-c3ccccc3)n[nH]2)n1/N=C/c1ccc(Br)s1	none
COc1ccccc1C(=O)Nc1ccc2nc(SCC(=O)N(C)C)sc2c1	none
O=C(CCCn1c(=O)c2cccn2c2ccccc21)NCc1ccccc1Br	none (no result: DRD3 antagonist)
CCC(Sc1nc2ncccc2o1)C(=O)Nc1ccc(OC)c(OC)c1 (centres undefined)	none (no result: DRD3 antagonist)
CCCc1nnc(NC(=O)Cn2c(=O)oc3cc(Br)ccc32)s1	D1 ag 61.8
CC(OC(=O)Cn1cnc2ccccc2c1=O)C(=O)NCc1ccccc1 (centres undefined)	none
Cc1cc(-c2ccc(C)c(S(=O)(=O)NCCCN3CCN(c4ccccc4)CC3)c2)on1	DRD3 antagonist inconclusive, D1 antag -77
CN(CC(=O)Nc1ccc(OC(F)(F)F)cc1)C(=O)c1ccc(N2CCCC2=O)cc1	D1 antag -31.9
COC(c1ccccc1)c1nnc(CCC(=O)N(C)CCCC2CCCC2)o1 (centres undefined)	D1 antag -32
CC1CCCCN1C(=O)c1ccc(COc2ccc([N+](=O)[O-])cc2)o1 (centres undefined)	D1 antag -35.6
O=C(c1ccc2c(c1)N(Cc1cccc(Cl)c1)C(=O)c1ccccc1S2=O)N1CCN(c2cccc(C(F)(F)F)c2)CC1 (centres undefined)	none (no result: DRD3 antagonist)
Cc1[nH]c2ccccc2c1C(=O)CSc1nc2ncc(Cl)cc2[nH]1	DRD3 antagonist -60.8
O=C(COC(=O)c1ccccc1Cl)Nc1nccs1	D1 ag 45
COc1ccc(-c2[nH]ncc2CN2CCN(Cc3cccs3)CC2)cc1F	DRD3 antagonist inconclusive
O=C(CCCN1C(=O)c2ccccc2C1=O)Nc1ccc(Br)cn1	none
O=C(CN1CCC(n2nnc3cc(F)ccc32)CC1)Nc1ccccc1N1CCOCC1	DRD3 antagonist -54.8, D1 antag -70.7
c1csc(C(c2nnnn2C2CCCC2)N2CCOCC2)c1 (centres undefined)	DRD3 antagonist inconclusive
COC(=O)c1ccc(CNC(=O)CNc2cc(C(F)(F)F)ccc2N2CCOCC2)cc1	DRD3 antagonist -56.6
CCOc1ccc2oc(C(=O)NC3CCN(Cc4ccccc4)CC3)c(C)c2c1	none
COC(=O)c1ccc(N)c(N=CC2=C(O)CC(C)(C)CC2=O)c1	DRD3 antagonist -51
Cc1cc(C)cc(Nc2nc3ccccc3n3cnnc23)c1	none (no result: DRD3 antagonist)
Cc1ccc(N2CC(C(=O)OCC(=O)c3c(N)n(CC(C)C)c(=O)n(C)c3=O)CC2=O)cc1 (centres undefined)	none
N#Cc1cnn2ccn(C3OC(CO)C(O)C3O)c12 (centres undefined)	none
N#C/C(=N\Nc1ccc(Cl)cc1)C(=O)c1ccccc1	none
CCOC(=O)c1cnc2ccc(Cl)cc2c1Nc1ccc(N2CCOCC2)cc1	none (no result: DRD3 antagonist)
COc1ccc(NC(=O)CCS(=O)(=O)c2cccc3nonc23)c(OC)c1	D1 antag -45
Cc1ccccc1CSc1nc2c(sc3ccccc32)c(=O)n1CCCOC(C)C	none (no result: DRD3 antagonist)
